# Laboratory results taken from the supplement of paper PMC9023506.
# Structures can show the parent of a compound that is named as a salt.
# Test system: Danio rerio larvae (5 dpf)
# Experiment: optomotor response to blue moving lines, difference vs DMSO (percentage points (treated minus DMSO)); higher = more of the behaviour than the DMSO vehicle control
# Details: 10 µM; exposure time: 3 h pre-incubation + 3 h imaging
# Description: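 5-dpf wild-type zebrafish larvae were imaged in 96-well plates. They were treated with 190 Tocris FDA-approved drugs at 10 µM (1 µl/ml DMSO) for 3 h before and 3 h during imaging at 28.5 °C, 48 larvae per drug. Automated image analysis gave % time moving and optomotor responses. Values are drug group mean minus DMSO vehicle mean (n=844), in percentage points, for 10 behaviours.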
row,SMILES,optomotor response to blue moving lines
1,COC(=O)C1=C(C)NC(C)=C(C(=O)OC(C)C)C1c1cccc2nonc12 (stereo not given) [Isradipine],-11.3
2,Clc1ccc(COC(Cn2ccnc2)c2ccc(Cl)cc2Cl)c(Cl)c1 (stereo not given) [Miconazole nitrate],-7.42
3,COc1cc2ncnc(Nc3ccc(F)c(Cl)c3)c2cc1OCCCN1CCOCC1 [Iressa],5.63
4,C=C1[C@H](CO)[C@@H](O)C[C@@H]1n1cnc2c(=O)[nH]c(N)nc21 [Entecavir],11.4
5,CS(=O)(=O)CCNCc1ccc(-c2ccc3ncnc(Nc4ccc(OCc5cccc(F)c5)c(Cl)c4)c3c2)o1 [Lapatinib],6.39
6,OCCN1C[C@H](O)[C@@H](O)[C@H](O)[C@H]1CO [Miglitol],5.95
7,C[C@H](Cc1cc2c(c(C(N)=O)c1)N(CCCO)CC2)NCCOc1ccccc1OCC(F)(F)F [Silodosin],15.7
8,OC(c1cc(C(F)(F)F)nc2c(C(F)(F)F)cccc12)C1CCCCN1 (stereo not given) [Mefloquine hydrochloride],10.8
9,CNCc1ccc(-c2[nH]c3cc(F)cc4c3c2CCNC4=O)cc1 [Rucaparib camsylate],10.7
10,CN1CC[C@@H](NC(=O)Nc2ccc(C#N)cc2)C[C@@H]1c1nc2ccccc2[nH]1,3.76
11,CO[C@H]1/C=C/O[C@@]2(C)Oc3c(C)c(O)c4c(O)c(c5c(nc6cc(C)ccn65)c4c3C2=O)NC(=O)/C(C)=C\C=C\[C@H](C)[C@H](O)[C@@H](C)[C@@H](O)[C@@H](C)[C@H](OC(C)=O)[C@@H]1C [Rifaximin],9.62
12,COc1cc2nccc(Oc3ccc(NC(=O)C4(C(=O)Nc5ccc(F)cc5)CC4)cc3)c2cc1OC,-8.79
13,CN[C@H]1CC[C@@H](c2ccc(Cl)c(Cl)c2)c2ccccc21 [Sertraline hydrochloride],-9.96
14,CC(C)COCC(CN(Cc1ccccc1)c1ccccc1)N1CCCC1 (stereo not given) [Bepridil hydrochloride],7.44
15,CN1CC(=O)N2[C@H](c3ccc4c(c3)OCO4)c3[nH]c4ccccc4c3C[C@@H]2C1=O [Tadalafil],-3.81
16,Nc1nc(NC2CC2)c2ncn([C@H]3C=C[C@@H](CO)C3)c2n1 [Abacavir hemisulfate],2.71
17,CN1CCN(CCCN2c3ccccc3Sc3ccc(Cl)cc32)CC1 [Prochlorperazine dimaleate],12.2
18,CCc1ccc(CCOc2ccc(CC3SC(=O)NC3=O)cc2)nc1 (stereo not given) [Pioglitazone hydrochloride],-1.78
19,CC(=O)NC[C@H]1CN(c2ccc(N3CCOCC3)c(F)c2)C(=O)O1 [Linezolid],-4.03
20,Brc1c(NC2=NCCN2)ccc2nccnc12,7.07

row,SMILES,optomotor response to blue moving lines
1,CC1CNc2c(cccc2S(=O)(=O)N[C@@H](CCCNC(=N)N)C(=O)N2CC[C@@H](C)C[C@@H]2C(=O)O)C1 (stereo not given in full) [Argatroban],4.3
2,CCOC(=O)C1=C(C)NC(C)=C(C(=O)OC)C1c1cccc(Cl)c1Cl (stereo not given) [Felodipine],-5.26
3,CCC(=O)O[C@]1(C(=O)SCF)[C@H](C)C[C@H]2[C@@H]3C[C@H](F)C4=CC(=O)C=C[C@]4(C)[C@@]3(F)[C@@H](O)C[C@@]21C [Fluticasone propionate],-10.1
4,CCOC(=O)N1CCC(=C2c3ccc(Cl)cc3CCc3cccnc32)CC1 [Loratidine],6.09
5,O=C1CCc2cc(OCCCCc3nnnn3C3CCCCC3)ccc2N1 [Cilostazol],6.53
6,C[C@]12CC[C@@H]3c4ccc(O)cc4C[C@@H](CCCCCCCCC[S+]([O-])CCCC(F)(F)C(F)(F)F)[C@H]3[C@@H]1CC[C@@H]2O (stereo not given in full),6.07
7,COc1ccccc1Oc1c(NS(=O)(=O)c2ccc(C(C)(C)C)cc2)nc(-c2ncccn2)nc1OCCO [Bosentan],-2.84
8,C[C@@H]1C[C@H]2[C@@H]3CCC4=CC(=O)C=C[C@]4(C)[C@@]3(F)[C@@H](O)C[C@]2(C)[C@@]1(O)C(=O)CO [Dexamethasone],2.76
9,Nc1nc(F)nc2c1ncn2[C@@H]1O[C@H](CO)[C@@H](O)[C@@H]1O [Fludarabine],-12
10,CCCC1O[C@@H]2C[C@H]3[C@@H]4CCC5=CC(=O)C=C[C@]5(C)[C@H]4[C@@H](O)C[C@]3(C)[C@]2(C(=O)CO)O1 (stereo not given in full) [Budesonide],2.29
11,CC[C@H]1OC(=O)[C@H](C)[C@@H](O[C@H]2C[C@@](C)(OC)[C@@H](O)[C@H](C)O2)[C@H](C)[C@@H](O[C@@H]2O[C@H](C)C[C@H](N(C)C)[C@H]2O)[C@](C)(O)C[C@@H](C)CN(C)[C@H](C)[C@@H](O)[C@]1(C)O [Azithromycin],-9.61
12,Cc1nc(-c2ccc(OCC(C)C)c(C#N)c2)sc1C(=O)O [Febuxostat],-7.14
13,COc1cc2nc(N3CCN(C(=O)C4COc5ccccc5O4)CC3)nc(N)c2cc1OC (stereo not given) [Doxazosin mesylate],-6.52
14,CCOc1ccccc1OCCN[C@H](C)Cc1ccc(OC)c(S(N)(=O)=O)c1 [Tamsulosin hydrochloride],2.91
15,N[C@@H]1[C@H]2CN(c3nc4c(cc3F)c(=O)c(C(=O)O)cn4-c3ccc(F)cc3F)C[C@@H]12 [Trovafloxacin mesylate],14.1
16,N#Cc1ccc2[nH]cc(CCCCN3CCN(c4ccc5oc(C(N)=O)cc5c4)CC3)c2c1 [Vilazodone hydrochloride],-5.66
17,CN(C)C(=N)NC(=N)N [Metformin hydrochloride],22.6
18,CN(C)CCC[C@@]1(c2ccc(F)cc2)OCc2cc(C#N)ccc21 [Escitalopram oxalate],1.97
19,CNC(=O)c1ccccc1Sc1ccc2c(/C=C/c3ccccn3)n[nH]c2c1 [Axitinib],13.5
20,CNS(=O)(=O)Cc1ccc2[nH]cc(CCN(C)C)c2c1 [Sumatriptan succinate],-3.13
